Source: PubChem BioAssay (NCATS)
Inconclusive results are not listed. Calls of active or inactive are those of the source. The call rests on the fitted dose curve; in most records, active means well fitted curve in the direction sought with a large enough effect; inconclusive means small, poorly fitted or top-dose-only effect, or another doubt; inactive means no such curve, though single readings can be large; an effect the other way counts as inactive or inconclusive.

How the values were obtained:
[1] = Quantitative High-Throughput drug screen in 47 multiple myeloma cell lines against the NCATS MIPE library collection: KMS20_JCRB cell viability assay (AID 1918973); further: nearly all actives have a fitted effect of over 45% in size
Procedure, shortened: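 Relative luminescence from CellTiter-Glo served as the viability signal, referenced to DMSO-treated (100%) and cell-free medium (0%) controls. Treatment lasted 48 hours at 37C with 500 cells per well.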

[2] = Quantitative High-Throughput drug screen in 47 multiple myeloma cell lines against the NCATS MIPE library collection: KMS26_JCRB cell viability assay (AID 1918975); further: nearly all actives have a fitted effect of over 45% in size
Procedure, shortened: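 qHTS of the MIPE 4.0 collection: 500 myeloma cells/well, 48 h drug exposure at 37C in 5% CO2, then CellTiter-Glo for 5 min at room temperature before luminescence reading.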

[3] = Quantitative High-Throughput drug screen in 47 multiple myeloma cell lines against the NCATS MIPE library collection: MMM1_PLB cell viability assay (AID 1918976); further: nearly all actives have a fitted effect of over 35% in size
Procedure, shortened: (§1)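 MIPE 4.0 approved/investigational drugs; 500 cells/well; 48 h 37 °C humidified 5% CO2; CTG luminescence readout; DMSO = 100%, media = 0% viability.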

[4] = Quantitative High-Throughput drug screen in 47 multiple myeloma cell lines against the NCATS MIPE library collection: MOLP8_DSMZ cell viability assay (AID 1918977); further: nearly all actives have a fitted effect of over 45% in size
Procedure, shortened: as §1

[5] = Quantitative High-Throughput drug screen in 47 multiple myeloma cell lines against the NCATS MIPE library collection: NCIH929_DSMZ cell viability assay (AID 1918978); further: nearly all actives have a fitted effect of over 35% in size
Procedure, shortened: as §1

[6] = Quantitative High-Throughput drug screen in 47 multiple myeloma cell lines against the NCATS MIPE library collection: OCIMY1_PLB cell viability assay (AID 1918979); further: nearly all actives have a fitted effect of over 35% in size
Procedure, shortened: as §1

[7] = Quantitative High-Throughput drug screen in 47 multiple myeloma cell lines against the NCATS MIPE library collection: MM1S_ATCC cell viability assay (AID 1918980); further: nearly all actives have a fitted effect of over 45% in size
Procedure, shortened: as §1

[8] = Quantitative High-Throughput drug screen in 47 multiple myeloma cell lines against the NCATS MIPE library collection: MM1R_ATCC cell viability assay (AID 1918981); further: nearly all actives have a fitted effect of over 35% in size
Procedure, shortened: as §1

[9] = Quantitative High-Throughput drug screen in 47 multiple myeloma cell lines against the NCATS MIPE library collection: KMS28PE_JCRB cell viability assay (AID 1918983); further: nearly all actives have a fitted effect of over 35% in size
Procedure, shortened: as §1

[10] = Quantitative High-Throughput drug screen in 47 multiple myeloma cell lines against the NCATS MIPE library collection: L363_DSMZ cell viability assay (AID 1918984); further: nearly all actives have a fitted effect of over 40% in size
Procedure, shortened: as §1

[11] = Quantitative High-Throughput drug screen in 47 multiple myeloma cell lines against the NCATS MIPE library collection: KMS34_JCRB cell viability assay (AID 1918985); further: nearly all actives have a fitted effect of over 40% in size
Procedure, shortened: as §1

[12] = Quantitative High-Throughput drug screen in 47 multiple myeloma cell lines against the NCATS MIPE library collection: OCIMY7_PLB cell viability assay (AID 1918987); further: nearly all actives have a fitted effect of over 65% in size
Procedure, shortened: as §1

[13] = Quantitative High-Throughput drug screen in 47 multiple myeloma cell lines against the NCATS MIPE library collection: OCIMY5_PLB cell viability assay (AID 1918988); further: nearly all actives have a fitted effect of over 65% in size
Procedure, shortened: as §1

[14] = Quantitative High-Throughput drug screen in 47 multiple myeloma cell lines against the NCATS MIPE library collection: OPM1_PLB cell viability assay (AID 1918989); further: nearly all actives have a fitted effect of over 40% in size
Procedure, shortened: as §1

[15] = Quantitative High-Throughput drug screen in 47 multiple myeloma cell lines against the NCATS MIPE library collection: SKMM1_PLB cell viability assay (AID 1919863); conditions: SKMM1 myeloma viability, CellTiter-Glo ATP, 48 h; viability: hits give low values; further: nearly all actives have a fitted effect of over 35% in size
Procedure, shortened: as §1

[16] = Quantitative High-Throughput drug screen in 47 multiple myeloma cell lines against the NCATS MIPE library collection: U266_ATCC cell viability assay (AID 1919864); further: nearly all actives have a fitted effect of over 35% in size
Procedure, shortened: as §1

[17] = Quantitative High-Throughput drug screen in 47 multiple myeloma cell lines against the NCATS MIPE library collection: XG6_PLB cell viability assay (AID 1919865); further: nearly all actives have a fitted effect of over 40% in size
Procedure, shortened: as §1

[18] = Quantitative High-Throughput drug screen in 47 multiple myeloma cell lines against the NCATS MIPE library collection: XG1_PLB cell viability assay (AID 1919866); further: nearly all actives have a fitted effect of over 35% in size
Procedure, shortened: as §1

[19] = Quantitative High-Throughput drug screen in 47 multiple myeloma cell lines against the NCATS MIPE library collection: LP1_DSMZ cell viability assay (AID 1918982); further: nearly all actives have a fitted effect of over 35% in size
Procedure, shortened: as §1

Measured: Potency
Potency means the concentration at half of the fitted maximal effect.

COc1cc(C(=O)N2CCC(N3CCN(C)CC3)CC2)ccc1Nc1ncc2c(n1)N(C)c1ccccc1C(=O)N2C
active: [1] 13.2 µM | [2] 1.66 µM | [3] 1.66 µM | [4] 2.09 µM | [5] 4.18 µM | [6] 7.43 µM | [7] 6.62 µM | [8] 6.62 µM | [9] 3.32 µM | [10] 4.69 µM | [11] 2.64 µM | [12] 2.96 µM | [13] 2.09 µM | [14] 1.87 µM | [15] 5.9 µM | [16] 2.09 µM | [17] 5.26 µM | [18] 2.64 µM

COc1cc2ncnc(Nc3ccc(F)c(Cl)c3)c2cc1NC(=O)C=CCN1CCCCC1
active: [1] 2.96 µM | [2] 18.7 µM | [3] 18.7 µM | [4] 18.7 µM | [5] 4.69 µM | [6] 26.4 µM | [7] 13.2 µM | [8] 16.6 µM | [10] 2.35 µM | [11] 26.4 µM | [12] 1.32 µM | [13] 16.6 µM | [14] 7.43 µM | [15] 20.9 µM | [16] 1.18 µM | [17] 4.18 µM | [18] 4.18 µM

CC(C)c1cc(C(=O)N2Cc3ccc(CN4CCN(C)CC4)cc3C2)c(O)cc1O
active: [1] 0.187 µM | [2] 0.235 µM | [3] 0.418 µM | [4] 0.148 µM | [5] 0.166 µM | [6] 0.418 µM | [7] 0.332 µM | [8] 0.418 µM | [9] 0.332 µM | [10] 0.059 µM | [11] 0.235 µM | [12] 0.0264 µM | [13] 0.105 µM | [14] 0.118 µM | [15] 0.418 µM | [16] 0.209 µM | [17] 0.296 µM | [18] 0.148 µM

CCOc1cc2ncc(C#N)c(Nc3ccc(F)c(Cl)c3)c2cc1NC(=O)C=CCN(C)C
active: [1] 4.69 µM | [2] 20.9 µM | [3] 18.7 µM | [4] 20.9 µM | [5] 5.9 µM | [6] 18.7 µM | [8] 4.18 µM | [19] 10.5 µM | [9] 14.8 µM | [11] 4.69 µM | [12] 0.0743 µM | [13] 0.264 µM | [14] 11.8 µM | [15] 16.6 µM | [16] 18.7 µM | [17] 2.64 µM | [18] 10.5 µM

Cc1cc(N2CCOCC2)cc2[nH]c(-c3c(NC[C@@H](O)c4cccc(Cl)c4)cc[nH]c3=O)nc12
active: [1] 0.0935 µM | [2] 0.526 µM | [3] 0.166 µM | [4] 11.8 µM | [5] 0.0526 µM | [6] 0.296 µM | [7] 0.187 µM | [8] 0.187 µM | [10] 0.148 µM | [11] 0.469 µM | [12] 0.105 µM | [13] 1.66 µM | [14] 0.469 µM | [16] 2.64 µM | [17] 0.0833 µM | [18] 0.187 µM

CC[C@@H]1C(=O)N(C)c2cnc(Nc3ccc(C(=O)NC4CCN(C)CC4)cc3OC)nc2N1C1CCCC1
active: [1] 6.62 µM | [2] 3.72 µM | [3] 13.2 µM | [4] 4.69 µM | [5] 2.35 µM | [6] 0.469 µM | [8] 1.18 µM | [19] 0.166 µM | [9] 0.0743 µM | [11] 0.187 µM | [13] 0.0372 µM | [14] 0.0935 µM | [15] 0.235 µM | [16] 23.5 µM | [18] 0.0083 µM

Cc1cc(Nc2cc(N3CCN(C)CC3)nc(Sc3ccc(NC(=O)C4CC4)cc3)n2)n[nH]1
active: [1] 4.69 µM | [2] 14.8 µM | [3] 10.5 µM | [4] 5.9 µM | [5] 5.9 µM | [7] 13.2 µM | [9] 11.8 µM | [11] 14.8 µM | [12] 0.296 µM | [13] 5.26 µM | [14] 5.9 µM | [15] 16.6 µM | [16] 16.6 µM | [17] 13.2 µM | [18] 4.18 µM

CCCCOc1c(C(=O)c2c(F)cc(C)cc2F)cnc2n[nH]cc12
active: [1] 4.18 µM | [2] 3.72 µM | [3] 5.26 µM | [4] 2.96 µM | [5] 1.32 µM | [7] 2.09 µM | [19] 3.32 µM | [9] 5.9 µM | [10] 3.32 µM | [11] 2.35 µM | [12] 4.18 µM | [13] 4.18 µM | [14] 11.8 µM | [15] 5.26 µM | [16] 13.2 µM | [17] 2.35 µM | [18] 2.96 µM
